This is an account of results in PubChem BioAssay AID488890 (Southern Research Specialized Biocontainment Screening …, 2010).

Hit rate of the full screen: of about 320,000 compounds, about 1,300 (0.41%) were called active. Inconclusive results (about 3%) are left out. No rule for the calls is given here. The list is a sample of the results. Measured potencies and affinities stand elsewhere.

A short description of the experiment: growth inhibition of non-replicating M. tuberculosis (AID 488890).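 Also: plate controls were DMSO cells for no effect and high antibiotic wells for full effect.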 The following applies: Mycobacterium tuberculosis non-replicating, at 25 µM, stronger effect = higher value.
Broadly, the inhibition is the relative decrease from the control value, in per cent. As for `N#Cc1ccc(C23CC4(C2)[C@H](CN(Cc2ccc(C(F)(F)F)cc2)[C@@H]4c2ccccc2)C3c2ccccc2)cc1` (stereo not given in full), the inhibition is 19.2%.
For `Cc1cc(C)c(NC(=S)N2CCN(c3ccc([N+](=O)[O-])cn3)CC2)cc1C` the value was -3%; for `OC/C(Br)=C(\Br)CO`, -3.52%.
Regarding `COc1ccc(OC)c(NC(=O)C2COc3ccccc3O2)c1` (stereo not given), the inhibition came to 30.6%.
For `CC(C)(C)NC(=O)c1ccc(NC(=O)C2COc3ccccc3O2)cc1` (stereo not given) the value was 45.9%.
For `COc1ccc(CNC(=O)C2COc3ccccc3O2)cc1` (stereo not given) the value was 72.5%.
For `NC(=O)c1ccc(NC(=O)C2COc3ccccc3O2)cc1` (stereo not given) the value was 1.12%; for `CCOC(=O)CN1C(=O)N[C@@H](c2ccccc2)C(C(=O)OC)=C1C`, -18.9%.
Turning to `COCc1ccc(C(=O)N2CCCC(N3CCN(c4ccccc4C)CC3)C2)s1` (stereo not given), the inhibition amounted to 20.7%.
Turning to `O=C1C2C3C=CC(C3)C2C(=O)N1CC1CCCO1` (stereo not given), the inhibition is -0.04%.
For `NC(=O)CCn1c(C(=O)c2cc(Cl)c(N)c(Cl)c2)c2ccccc2[n+]1[O-]` the value was 7%.
For `O=C(Nc1cccnc1)C1OCCc2ccccc21` (stereo not given) the value was -3.68%; for `COCCn1c(SCC(=O)Nc2ccc(S(=O)(=O)N(C)C)cc2)nc2ccccc21`, 0.14%.
`COc1cccc(NC(=O)CCC2CCN(C(=O)C3CC=CCC3)CC2)c1` (stereo not given): the inhibition was 6.11%.
For `Cc1nc(-c2cccc(S(=O)(=O)N3CCCCC3)c2)cs1` the value was 3.4%; for `COc1ccccc1NC(=O)c1cc(-c2cc(OC)c(OC)c(OC)c2)nc2ccccc12`, 1.97%; for `C/C(=C\C(=O)c1ccc(Br)cc1)NNC(=O)c1ccc(O)cc1`, 67.2%.
For `COc1ccc(N/C(C)=C/C(=O)c2ccccc2)cc1` the value was 57.9%.
For `C/C(=C\C(=O)c1ccc(Br)cc1)NCc1ccccc1` the value was 52.8%; for `COc1ccc(/C(O)=C/C(=O)C(=O)NNC(=O)c2ccccc2)cc1`, 22.9%.
In the case of `CCOc1ccc(N2CC(C(=O)NCCCc3ccccc3)CC2=O)cc1` (stereo not given), the inhibition stood at 24.1%.
For `Cc1cccc(NC(=O)Cn2cnc3sc(C)c(S(=O)(=O)N4CCC(C)CC4)c3c2=O)n1` the value was 7.28%; for `CCN1CCN(c2ccc(S(=O)(=O)N3CCOCC3)cc2NC(=O)c2sccc2C)CC1`, -12.4%; for `CC(=O)c1ccc(N2CCN(S(=O)(=O)c3cccc4nonc34)CC2)cc1`, 10.4%.
For `O=C(O)CCSc1ccccn1`, the inhibition was -2.61%.
For `O=C(O)CSc1ccccn1` the value was -10.9%; for `O=C(c1nnc(-c2ccncc2)o1)c1ccccc1Cl`, 72.4%; for `O=C(c1ccccc1)c1nnc(-c2ccncc2)o1`, 49.9%.
For `O=C(c1cccc(F)c1)N1CCC2(CC1)NCCc1[nH]cnc12` the value was -6.44%; for `CN(CC(O)COCc1cccs1)C1CCCCC1` (stereo not given), 4.88%; for `c1ccc(-c2cc3c(ccc4nonc43)nn2)cc1`, 21%.
For `O=C(O)c1cc(-c2ccccc2)nc2ccccc12` the value was -4.94%.
As to `Cc1ccc(NC(=O)CC(C)N2CCCC2)cc1` (stereo not given), the inhibition was -3.18%.
For `NCC(O)COCCC12CC3CC(CC(C3)C1)C2` (stereo not given) the value was 8.67%; for `CC(NCC(O)COCc1ccc(Cl)cc1)c1ccccc1` (stereo not given), 78.5%; for `Cc1nnc(NC(=O)c2ccccc2NC(=O)c2ccccc2)s1`, 33.7%.
In the case of `O=C(Nc1nnc(C(F)(F)F)s1)c1cccnc1`, the inhibition stood at 27.8%.
For the compound `Cc1cc(-c2n[nH]c(=S)n2-c2ccccc2C)cs1`, the inhibition was -13.2%.
For `COc1ccccc1NC(=O)COC(=O)/C=C/c1ccccc1[N+](=O)[O-]` the value was 65.2%.
Regarding `CCN1C(=O)/C(=C/c2ccc(N3CCCC3)cc2)NC1=S`, the inhibition was found to be 52.1%.
Regarding `COC(=O)COc1ccc(/C=C2/NC(=O)N(CC(=O)OC)C2=O)cc1`, the inhibition came out at 9.12%.
For `Cc1cc(C)n(-c2ccc(C(=O)Nc3cccc(S(=O)(=O)N4CCCC4)c3)cc2)n1` the value was -4.31%; for `C=CCn1c(SCC(=O)Nc2cc(C)cc(C)c2)nnc1-c1cnccn1`, -3.18%; for `CC[n+]1c(/C=C/Nc2ccccc2)oc2ccc(OC)cc21`, 35.5%.
Take `CC[n+]1c(/C=C/Nc2ccccc2)oc2ccccc21`: the inhibition turned out to be 67.7%.
For `Cc1cc(=O)oc2c3c(cc(OCC(=O)NCc4cccnc4)c12)OC(C)(C)CC3` the value was 7.63%.
Turning to `CC(=O)OCCc1c2ccccc2c(CCCN(C)C)c2ccccc12`, the inhibition amounted to 41.4%.
As for `Cc1onc(-c2c(Cl)cccc2Cl)c1C(=O)OCC(=O)c1ccccc1`, the inhibition was 15.6%.
`Cc1onc(-c2c(Cl)cccc2Cl)c1COC(=O)c1ccc(Cl)cc1`: the inhibition is 16.1%.
For `CC1CCc2cc(F)cc3c(=O)c(C(=O)O)cn1c23` (stereo not given) the value was 35.4%.
For `Cc1c(-n2cc(C(=O)O)c(=O)c3cc(F)c(N4CCCC(O)C4)c(F)c32)c(=O)n(-c2ccccc2)n1C` (stereo not given) the value was 0.14%; for `COc1c(F)c(F)cc2c(=O)c(C(=O)O)cn(C3CC3)c12`, 4.5%.
For `CCOC(=O)c1cn(C2CC2)c2c(F)c(F)c(F)cc2c1=O` the value was -13%; for `C=CCN(CC=C)C(=O)COC(=O)c1ccc(Sc2ncn[nH]2)c([N+](=O)[O-])c1`, 43.1%.
Consider `Cc1ccc(-c2ccc(SCC(=O)N3CCc4ccccc43)nn2)cc1`, for which the inhibition is -0.83%.
For `Cc1nn2c(NCCCn3ccnc3)cc(C(C)C)nc2c1-c1ccccc1` the value was 75.8%; for `Cc1cc(NC2CCCC2)n2ncc(-c3ccccc3)c2n1`, 36.8%; for `CC(=O)Nc1ccc(Nc2cc(C)nc3c(-c4ccc(Cl)cc4)c(C)nn23)cc1`, 2.43%.
As for `CCCc1cc(N2CCCC2)n2nc(C)c(-c3ccccc3)c2n1`, the inhibition is 43.4%.
For `Cc1cc(NCc2ccccc2)n2ncc(-c3ccccc3)c2n1` the value was 14.7%.
Turning to `CCCc1cc(N2CCN(c3ccccn3)CC2)n2nc(C)c(-c3ccccc3)c2n1`, the inhibition worked out at 2.63%.
With `CC(=O)Nc1ccc(Nc2cc(C(C)C)nc3c(-c4ccccc4)c(C)nn23)cc1`, the inhibition was determined as 5.77%.
For `Cc1cc(NCCCn2ccnc2)n2nc(C)c(-c3ccc(Cl)cc3)c2n1` the value was -1.28%; for `Nc1cc(N2CCNCC2)c([N+](=O)[O-])cc1Cl`, 6.14%; for `Cc1ccc(CNC(=O)C2CCCN(C(=O)N(C)C)C2)cc1` (stereo not given), -2.88%.
For `C=CCN1C(=O)c2ccc(C(=O)OCC(=O)Nc3ccccc3OC)cc2C1=O` the value was -2.33%; for `CC(=O)c1cc(CN2CCN(Cc3ccccc3)C(CCO)C2)cs1` (stereo not given), 1.86%; for `Cc1cc(C(=O)N(C)CC(=O)Nc2ccc(Cl)c(C(F)(F)F)c2)no1`, 6.97%.
For `Cc1c(NC(=O)COC(=O)Cn2cc(C(F)(F)F)ccc2=O)cccc1[N+](=O)[O-]` the value was -1.08%.
Regarding `Cc1cc(C)n2nc(SCC(=O)N(Cc3ccccc3)C3CCS(=O)(=O)C3)nc2n1` (stereo not given), the inhibition is -1.73%.
Turning to `Cc1cc(Nc2ccccc2)n2nc(C)c(-c3ccccc3)c2n1`, the inhibition amounted to 15.2%.
For `Cc1cc(NCCC(C)C)n2nc(C)c(-c3ccccc3)c2n1` the value was 49.1%; for `O=C(CCc1ccccc1)NNC(=O)c1cc(Cl)ccc1O`, -5.64%.
For `COc1ccc(C(=O)CC(=O)c2ccccc2O)cc1OC` the value was 22.7%.
For `O=C(CC(=O)c1ccccc1)Nc1ccc(Cl)cc1` the value was 51.8%.
In the case of `Cc1ccc(O)c(C(=O)CC(=O)c2cccc(F)c2)c1`, the inhibition is -5.71%.
With `C/C(=N\NC(=O)CNc1cccc(Cl)c1C)C1CC1`, the inhibition amounted to 2.17%.
As for `CC(=O)Nc1ccc(C(=O)N2CCN(S(=O)(=O)c3ccc4c(c3)OCCCO4)CC2)cc1`, the inhibition was -1.17%.
For `Cc1sc(NC(=O)C2=COCCO2)nc1-c1ccc(Cl)cc1` the value was 3.57%; for `c1ccc(CN2CCN(c3cnc4ccccc4n3)CC2)cc1`, 3.95%.
For `COc1cc(C(=O)NC(=S)NNC(=O)[C@H]2C[C@@H]2c2ccccc2)cc(OC)c1OC` the value was 62.4%; for `COc1cc(OC)cc(C(=O)NC(=S)NNC(=O)[C@H]2C[C@@H]2c2ccccc2)c1`, 78.5%.
For `CC(=O)NCCc1nc2cc(NS(=O)(=O)c3ccc(Cl)cc3)ccc2n1C` the value was -19.6%; for `COCCCN(CC(=O)Nc1ccc(F)cc1)S(=O)(=O)c1cccs1`, 5.35%.
On to `NNC(=O)/C(=C/c1cccs1)NC(=O)c1ccccc1Cl`, for which the inhibition was determined as 1.61%.
For `Nc1ccc(C(=O)Nc2ccc(OC(F)(F)C(F)F)c(NC(=O)c3ccc(N)cc3)c2)cc1` the value was 20.7%; for `CCN(CC)S(=O)(=O)c1ccc(NS(=O)(=O)c2ccc(OC)c([N+](=O)[O-])c2)cc1`, -6.27%; for `CCCCCCCC(=O)N1CCN(c2cc3c(cc2F)c(=O)c(C(=O)O)cn3CC)CC1`, 72.9%.
For `O=C(O)c1cn(C2CC2)c2cc(N3CCN(S(=O)(=O)c4ccc5c(c4)OCCO5)CC3)c(F)cc2c1=O` the value was 79.5%; for `CCn1cc(C(=O)NN)c(=O)c2cc(F)c(N3CCN(C)CC3)cc21`, -3.82%.
For `CCCCCCCCC(=O)N1CCN(c2cc3c(cc2F)c(=O)c(C(=O)O)cn3CC)CC1` the value was 62.8%; for `CCCCCCCCCC(=O)N1CCN(c2cc3c(cc2F)c(=O)c(C(=O)O)cn3CC)CC1`, 6.5%.
`CCOC(=O)c1cn(CC)c2cc(N3CCN(C)CC3)c(F)cc2c1=O`: the inhibition is -0.72%.
For `CCc1ccc(/C=N/NC(=O)Cc2ccc(OC)c(OC)c2)s1` the value was 9.54%.
For `COC(=O)C1=C2SC(C)C(=O)N2C(N)=C(C#N)C1c1ccc(OC)c(OC)c1` (stereo not given) the value was 5.18%.
On to `CC(=O)c1ccc(NC(=O)CCC(=O)OCC(F)(F)C(F)F)cc1`, for which the inhibition was -4.72%.
For `CC(=O)Nc1ccccc1OCc1cnc(Cl)s1` the value was 21%; for `Cc1cc(S(=O)(=O)Nc2cc(C)c(O)c(C)c2)c(C)s1`, 13%.
For `COc1ccc(-c2cc(NCCc3ccncc3)n3ncnc3n2)cc1` the value was 24.4%; for `COc1ccc(-c2cc(NCc3ccccn3)n3ncnc3n2)cc1`, 55.9%; for `C[C@H](CO)N1C[C@H](C)[C@@H](CN(C)S(=O)(=O)c2ccccc2)Oc2ccc(NC(=O)C3CC3)cc2C1=O`, 6.81%.
Turning to `Cc1cc(Br)ccc1SCC(=O)OCC(=O)NC1CCCC1`, the inhibition was determined as 35.6%.
For `O=C(Nc1ccc(NC(=O)c2cccc([N+](=O)[O-])c2)cc1)c1cccc([N+](=O)[O-])c1` the value was -7.47%; for `O=C(Nc1ccc(N2CCCCC2)cc1)c1cc([N+](=O)[O-])cc([N+](=O)[O-])c1`, 14.1%.
Take `Cc1csc(NC(=O)c2ccc(C(=O)Nc3nc(C)cs3)cc2)n1`: the inhibition is -7.26%.
For `Cc1csc(NC(=O)c2ccc(C)c([N+](=O)[O-])c2)n1` the value was 5.36%; for `CC(=O)Nc1ccc(C(=O)NNC(=O)c2cc([N+](=O)[O-])cc([N+](=O)[O-])c2)cc1`, 16.3%; for `COc1ccc(NC(=O)c2cc([N+](=O)[O-])ccc2N2CCCCC2)cc1`, -7.4%.
Take `O=C(Nc1ccc([N+](=O)[O-])cc1)c1cncc(Br)c1`: the inhibition was found to be 13.8%.
For `COc1ccc(NC(=O)c2cc([N+](=O)[O-])ccc2N2CCCC2)cc1` the value was -2.99%.
